Measurements as given in the supplement of paper PMC9948646.

Tested on: gramicidin D channels in DC22:1PC lipid vesicles (bilayer-modifying potency)
Experiment: initial Tl+ fluorescence quench rate relative to no-drug control (NormRate, gramicidin monomer-dimer shift) (ratio (fold of control)); higher = stronger bilayer-modifying effect (equilibrium shifted toward conducting dimers), active = 1.5 or more
Conditions: 10 µM; lipid concentration 50 µM; temperature: 25 °C
Description: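 Stopped-flow fluorescence quench assay: ANTS-loaded DC22:1PC large unilamellar vesicles doped with gramicidin D (1:2000), 50 µM lipid, equilibrated 10 min with 10 µM drug (0.1% DMSO), mixed with Tl+ quench buffer at 25°C. Initial quench rate (Tl+ influx) was fitted with a modified stretched exponential and normalised to the no-drug control rate (NormRate); duplicates from two independent LUV preparations (triplicates for 7 drugs).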

Row | SMILES | initial Tl+ fluorescence quench rate
1 | O=C(C1CCCCC1)N1CC(=O)N2CCc3ccccc3[C@@H]2C1 | 1.04 (inactive)
2 | Clc1cccc([C@@H](c2ccc(CN3CCNCC3)cc2)n2ccnc2)c1 | 1.17 (inactive)
3 | Cc1ccc(S(=O)(=O)Nc2ccc(CN3CCN(C(=O)c4cccc(C#N)c4)CC3)cc2)cc1 | 1.5 (active)
4 | CCc1ccc(S(=O)(=O)Nc2cc(CN3CCN(CCC(C)C)CC3)ccc2C)cc1 | 1.29 (inactive)
5 | Cc1[nH]c2cc(F)cc(F)c2c(=O)c1-c1ccc(Oc2ccc(OC(F)(F)F)cc2)cc1 | 1.11 (inactive)
6 | COc1ccc(CN2CCOc3ccc([C@@](C)(O)CN(C)C)cc3C2)cc1C | 1.2 (inactive)
7 | CC(C)(C(=O)Nc1ccc(F)cc1)n1cc(-c2ccccc2F)cn1 | 1.42 (inactive)
8 | Nc1nccc2ccc(Oc3ccncc3)cc12 | 1.1 (inactive)
9 | Cc1nn(C)cc1[C@H](C)Nc1nncc(-c2ccc(C(F)(F)F)cc2)n1 | 1.93 (active)
10 | C[C@H](C(=O)Nc1ccc2oc(-c3ccncc3)nc2c1)c1ccccc1 | 1.09 (inactive)
11 | CCCn1nnc(NC(=O)COc2ccc(C3CCCCC3)cc2)n1 | 2.51 (active)
12 | CS(=O)(=O)N1CCC(Cn2nc(Cc3cccc4ccccc34)c3c(N)ncnc32)CC1 | 1.47 (inactive)
13 | O=C(c1ccc(NCCO)cc1)[C@H]1C[C@H]1c1ccc(Cl)cc1 | 3.55 (active)
14 | Cc1cccnc1NC(=O)c1cccc(OCc2c(C)noc2C)c1 | 1.07 (inactive)
15 | COc1cccc(-n2nnnc2S(C)(=O)=O)c1 | 1.06 (inactive)
